Experimental data published in PubChem BioAssay (EPA / NIEHS).
The source made the active and inactive calls. The calls were made as follows: active = hit-call score of the fitted dose curve at least 0.9, where 1 is the maximum; inactive = score below 0.9.

How the values were obtained:
[1] = APR_HepG2_CellLoss_72hr: Apredica 72-hour HepG2 Assay for Cell Loss (AID 2282915); conditions: high-content imaging
Method in brief: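 HepG2 cells exposed 72 h to compound at 0.39–200 uM (10 concentrations, duplicate) in 0.5% DMSO. Fixed with 3.7% formaldehyde and Hoechst 33342-stained. Imaged at 20x; nuclear count gives cell number, fitted bidirectionally versus DMSO.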

[2] = APR_HepG2_P-H2AX_72hr: Apredica 72-hour HepG2 Assay for H2AX Phosphorylation (AID 2282916); conditions: imaging, actives raise or lower the signal;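 also: phospho-histone H2A.x immunostain intensity per cell marking DNA damage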
Method in brief: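 Phospho-histone H2A.x immunofluorescence, multiplexed with Hoechst and c-Jun, quantified by high-content imaging. Compounds applied to HepG2 for 72 h across ten concentrations (0.39–200 uM, 0.5% DMSO), in duplicate; DMSO baseline.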

[3] = APR_HepG2_MitoMembPot_72hr: Apredica 72-hour HepG2 Assay for Mitochondrial Membrane Potential (AID 2282917); conditions: imaging, actives raise or lower the signal
Method in brief: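 HepG2 cells dosed 72 hr with compound at 0.39–200 uM in duplicate, 0.5% v/v DMSO final. Mitochondria stained with 250 nM MitoTracker Red CMXRos for 30 min before formaldehyde fixation, imaged by high-content fluorescence; bidirectional fit versus DMSO.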

[4] = APR_HepG2_MitoticArrest_72hr: Apredica 72-hour HepG2 Assay for Mitotic Arrest (AID 2282918); conditions: high-content imaging, actives raise or lower the signal
Method in brief: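 HepG2, 72 hr exposure, 0.39–200 uM in duplicate, 0.5% v/v DMSO final. Formaldehyde-fixed, Triton-permeabilized, anti-phospho-histone H3/FITC plus Hoechst. ArrayScan imaging at 20x; curves fit bidirectionally against DMSO baseline.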

[5] = APR_HepG2_MicrotubuleCSK_72hr: Apredica 72-hour HepG2 Assay for Microtubule CSK Stabilty (AID 2282919); conditions: HepG2 microtubule cytoskeleton, high-content imaging, actives raise or lower the signal
Method in brief: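 HepG2, 72 hr cmpd exposure, 0.39–200 uM (10 pts, duplicate), 0.5% DMSO. 3.7% formaldehyde fix, 0.5% Triton perm, anti-alpha-tubulin/Cy5 plus Hoechst. HCS fluorescence intensity; bidirectional fit vs DMSO baseline; taxol as positive control.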

[6] = APR_HepG2_P-H2AX_24hr: Apredica 24-hour HepG2 Assay for H2AX Phosphorylation (AID 2282920); conditions: high-content imaging, actives raise or lower the signal
Method in brief: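 HCS fluorescence imaging of phospho-H2A.x immunostain (with Hoechst 33342 nuclear counterstain) in HepG2 after 24 hr compound exposure; 10 concentrations, 0.39–200 uM, duplicate wells, 0.5% v/v DMSO. Gain or loss of signal fitted relative to DMSO baseline.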

[7] = APR_HepG2_StressKinase_72hr: Apredica 72-hour HepG2 Assay for Stress Kinase (AID 2282921); conditions: HepG2 stress kinase (phospho-c-Jun) imaging, actives raise or lower the signal
Method in brief: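 Stress kinase signal is phospho-c-Jun immunofluorescence (1:500 primary, Cy3 secondary) in fixed, permeabilized human HepG2 cells imaged at 20x. Exposure lasted 72 hr over ten concentrations from 0.39 to 200 uM, 0.5% DMSO, in duplicate. Bidirectional fit versus DMSO.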

[8] = APR_HepG2_StressKinase_24hr: Apredica 24-hour HepG2 Assay for Stress Kinase (AID 2282922); conditions: HepG2 stress kinase (phospho-c-Jun) imaging, actives raise or lower the signal
Method in brief: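 Read-out: phospho-c-Jun immunofluorescence (Cy3 secondary) quantified by high-content imaging at 20x, nuclei defined by Hoechst 33342. Human HepG2 liver cells dosed 24 hr, 0.39–200 uM, DMSO 0.5% v/v; gain or loss of signal fitted relative to DMSO.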

[9] = APR_HepG2_p53Act_72hr: Apredica 72-hour HepG2 Assay for p53 Activation (AID 2282923); conditions: high-content imaging, actives raise or lower the signal;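 also: average cellular p53 protein immunofluorescence intensity in HepG2 cells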
Method in brief: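 After 72 h with compound (ten points, 0.39 to 200 uM, final DMSO 0.5% v/v), fixed HepG2 cells were labelled with sheep anti-p53 and Hoechst 33342 and imaged; gain or loss versus DMSO scored.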

[10] = APR_HepG2_NuclearSize_72hr: Apredica 72-hour HepG2 Assay for Nuclear Size (AID 2282925); conditions: high-content imaging, actives raise or lower the signal
Method in brief: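 Read-out: nuclear diameter from Hoechst 33342 images (ArrayScan, 20x, six fields/well), via cell-cycle image analysis. HepG2 were dosed 0.39–200 uM for 72 hr in 0.5% DMSO. Bidirectional fit relative to DMSO.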

[11] = ATG_CMV_CIS: Attagene CIS-FACTORIAL HepG2 Assay for human CMV (Internal Marker) (AID 2282928); conditions: HepG2 CMV promoter reporter, transcription factor profiling; actives raise or lower the signal;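 also: endpoint acts as a background internal control marker rather than a target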
Method in brief: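 Fluorescence intensity of RT-PCR-derived reporter fragments, resolved by capillary electrophoresis, gives the signal. HepG2 liver cells bearing transfected cis-element reporters were treated 24 h; activity in either direction was fit relative to DMSO-treated controls.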

[12] = ATG_DR4_LXR_CIS: Attagene CIS-FACTORIAL HepG2 Assay for human Liver X Receptor (LXR), DR4 submotif (AID 2282929); conditions: HepG2 Attagene DR4 cis-reporter, mRNA transcription; actives raise or lower the signal
Method in brief: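 Endogenous factor activity at a DR4 cis-element is read as reporter mRNA in transiently transfected HepG2 cells. Exposure lasts 24 h; transcripts are amplified, fluorescently labelled and sized by capillary electrophoresis, with DMSO as baseline.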

[13] = molecular target: Aryl hydrocarbon receptor (Homo sapiens) (UniProt P35869); test: ATG_Ahr_CIS: Attagene CIS-FACTORIAL HepG2 Assay for human Aryl Hydrocarbon Receptor (Ahr) (AID 2282930); conditions: HepG2 AhR cis-factorial reporter transcription; actives raise or lower the signal
Method in brief: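 Endogenous factor activity is tracked through cis-promoter reporter units transfected into HepG2 cells. Transcript levels at 24 h are read by fluorescent RT-PCR and capillary electrophoresis, with activity in either direction scored relative to DMSO.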

[14] = ATG_AP_1_CIS: Attagene CIS-FACTORIAL HepG2 Assay for human Activator Protein 1 (AP-1) (AID 2282931); conditions: HepG2 Attagene cis-factorial AP-1 reporter mRNA; actives raise or lower the signal
Method in brief: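 Fluorescence of labelled PCR fragments separated by capillary electrophoresis gives reporter mRNA levels. HepG2 with transfected cis-regulated reporter units, 24 h exposure; DMSO serves as baseline for bidirectional curve fits.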

[15] = ATG_AP_2_CIS: Attagene CIS-FACTORIAL HepG2 Assay for human Activator Protein 2 (AP-2) (AID 2282932); conditions: HepG2 AP-2 cis-reporter, Attagene transcription factor profiling; actives raise or lower the signal
Method in brief: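 Liver-derived HepG2 line, cis-reporter system measuring endogenous factors; 24 h dosing; reporter mRNA detected by fluorescent RT-PCR and capillary electrophoresis.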

[16] = ATG_BRE_CIS: Attagene CIS-FACTORIAL HepG2 Assay for human Bone Morphogenetic Protein (BMP) Response Element (BRE) (AID 2282933); conditions: HepG2 BMP response element reporter, Attagene transcription factor profiling; actives raise or lower the signal
Method in brief: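 After a 24 h chemical treatment, transiently transfected HepG2 cells were lysed for RNA; reporter transcripts were quantified by fluorescent RT-PCR and capillary electrophoresis, normalised to DMSO.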

[17] = molecular target: Retinoic acid receptor alpha (Homo sapiens) (UniProt P10276); test: ATG_DR5_RAR_CIS: Attagene CIS-FACTORIAL HepG2 Assay for human Retinoic Acid Receptor Alpha (RARE), DR5 submotif (AID 2282934); conditions: HepG2 Attagene cis-factorial RARE DR5 reporter, mRNA; actives raise or lower the signal
Method in brief: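 After 24 h of chemical exposure, transiently transfected HepG2 cells were lysed for total RNA; the DR5-regulated reporter transcript was quantified via RT-PCR and capillary electrophoresis, with activity fitted bidirectionally against DMSO.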

[18] = ATG_CRE_CIS: Attagene CIS-FACTORIAL HepG2 Assay for human cAMP Responsive Element (CRE) binding protein 3 (AID 2282926); conditions: HepG2 CRE cis-reporter, Attagene multiplexed mRNA; actives raise or lower the signal
Method in brief: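 Readout: fluorescently labelled reporter transcripts resolved by capillary electrophoresis after RT-PCR, taken 24 h post-dosing in transfected HepG2. Endogenous transcription factor activity drives each cis-element reporter; gain or loss of signal fitted relative to DMSO control.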

[19] = molecular target: CCAAT/enhancer-binding protein beta (Homo sapiens) (UniProt P17676); test: ATG_C_EBP_CIS: Attagene CIS-FACTORIAL HepG2 Assay for human CCAAT/Enhancer Binding Protein (C/EBP) beta (AID 2282927); conditions: HepG2 Attagene cis-factorial transcription factor reporter; actives raise or lower the signal
Method in brief: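 HepG2, transient MRTU transfection, 24 h treatment. RT-PCR plus CE fluorescence; DMSO negative control, bidirectional fit.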

[20] = APR_HepG2_MitoMass_72hr: Apredica 72-hour HepG2 Assay for Mitochondrial Mass (AID 2282924); conditions: high-content imaging, actives raise or lower the signal;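 also: MitoTracker Red CMXRos stain intensity per cell imaged as mitochondrial mass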
Method in brief: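 Read-out: MitoTracker Red fluorescence intensity from automated imaging (20x, six fields per well) in human HepG2 liver cells. Dosing ran 72 hr, 0.39–200 uM, 0.5% DMSO; bidirectional curve fitting versus DMSO baseline.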

Measured: AC50

Chain of Aryl hydrocarbon receptor (Homo sapiens) (P35869 whole entry, looked up): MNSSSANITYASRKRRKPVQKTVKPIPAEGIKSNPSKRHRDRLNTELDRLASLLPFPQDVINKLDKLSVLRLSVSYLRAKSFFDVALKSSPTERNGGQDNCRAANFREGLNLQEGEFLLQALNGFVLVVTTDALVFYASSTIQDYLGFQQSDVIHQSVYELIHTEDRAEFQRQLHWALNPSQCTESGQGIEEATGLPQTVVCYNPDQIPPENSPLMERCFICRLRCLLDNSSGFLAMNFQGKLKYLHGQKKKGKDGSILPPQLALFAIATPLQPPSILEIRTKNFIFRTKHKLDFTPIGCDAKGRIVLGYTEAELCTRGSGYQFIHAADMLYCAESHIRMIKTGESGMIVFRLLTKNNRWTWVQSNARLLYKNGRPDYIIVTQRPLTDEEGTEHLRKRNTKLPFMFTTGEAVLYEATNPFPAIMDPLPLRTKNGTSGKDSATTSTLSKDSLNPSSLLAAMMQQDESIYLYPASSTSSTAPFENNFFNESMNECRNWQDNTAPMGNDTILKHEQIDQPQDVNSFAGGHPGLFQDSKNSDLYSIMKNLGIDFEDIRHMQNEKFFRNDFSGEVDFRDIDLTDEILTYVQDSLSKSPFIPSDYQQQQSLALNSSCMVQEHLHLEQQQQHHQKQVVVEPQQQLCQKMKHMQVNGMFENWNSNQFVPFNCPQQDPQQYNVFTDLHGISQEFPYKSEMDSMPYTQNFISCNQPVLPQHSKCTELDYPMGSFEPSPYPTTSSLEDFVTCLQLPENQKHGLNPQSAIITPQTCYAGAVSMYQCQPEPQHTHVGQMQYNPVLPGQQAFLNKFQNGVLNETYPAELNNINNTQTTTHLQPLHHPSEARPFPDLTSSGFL
Chain of Retinoic acid receptor alpha (Homo sapiens) (P10276 whole entry, looked up): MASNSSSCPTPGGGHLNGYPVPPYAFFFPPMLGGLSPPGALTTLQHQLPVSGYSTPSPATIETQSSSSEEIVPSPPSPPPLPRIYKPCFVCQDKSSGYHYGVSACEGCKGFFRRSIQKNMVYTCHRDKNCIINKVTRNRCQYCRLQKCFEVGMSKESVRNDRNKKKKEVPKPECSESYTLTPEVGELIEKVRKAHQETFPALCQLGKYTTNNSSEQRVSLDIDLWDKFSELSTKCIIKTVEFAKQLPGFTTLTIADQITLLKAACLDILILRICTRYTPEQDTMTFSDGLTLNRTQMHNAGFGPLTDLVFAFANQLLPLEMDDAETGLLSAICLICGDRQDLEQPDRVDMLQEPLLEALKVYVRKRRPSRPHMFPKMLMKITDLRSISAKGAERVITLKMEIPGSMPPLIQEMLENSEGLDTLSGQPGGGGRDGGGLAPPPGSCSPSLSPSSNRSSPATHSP
Chain of CCAAT/enhancer-binding protein beta (Homo sapiens) (P17676 whole entry, looked up): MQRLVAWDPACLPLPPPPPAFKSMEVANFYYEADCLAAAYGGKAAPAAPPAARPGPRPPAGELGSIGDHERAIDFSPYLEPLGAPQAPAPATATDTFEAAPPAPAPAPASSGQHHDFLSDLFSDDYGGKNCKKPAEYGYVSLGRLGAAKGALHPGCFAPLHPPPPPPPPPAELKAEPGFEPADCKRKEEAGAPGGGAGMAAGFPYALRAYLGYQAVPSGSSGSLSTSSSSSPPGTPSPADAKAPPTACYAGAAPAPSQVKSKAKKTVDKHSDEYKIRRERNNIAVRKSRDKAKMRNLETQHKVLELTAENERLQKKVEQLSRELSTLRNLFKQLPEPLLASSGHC

C[C@]12C=CC(=O)C=C1CC[C@@H]1[C@@H]2C(=O)C[C@@]2(C)[C@H]1CC[C@]2(O)C(=O)CO
not listed: [18] | [19] | [20]
inactive: all other assays above

O=C(O)Cc1ccccc1Nc1c(Cl)cccc1Cl
active: [1] 107 µM | [12] 68.7 µM | [13] 67.3 µM
not listed: [15] | [17] | [20]
inactive: all other assays above

FC(F)(F)C(F)(F)C(F)(F)C(F)(F)C(F)(F)C(F)(F)CCI
active: [13] 32.1 µM
not listed: [2] | [20]
inactive: all other assays above

Cc1ccc(N(C)C)cc1
not listed: [2] | [15] | [18] | [19]
inactive: all other assays above

O=c1[nH]cc(F)c(=O)[nH]1
active: [1] 2.45 µM | [11] 8.27 µM | [14] 12.9 µM
not listed: [2] | [17] | [18]
inactive: all other assays above

COCCOC[C@H](CC1(C(=O)NC2CCC(C(=O)O)CC2)CCCC1)C(=O)Oc1ccc2c(c1)CCC2 (some centres undefined)
not listed: [2] | [20]
inactive: all other assays above

COc1cc(-c2nc(NC(=O)c3cc4cc(C)cc(C)c4n3CC(=O)O)sc2CCC2CCCCC2)c(OC)cc1Cl
inactive: [3] | [7] | [9] | [10] | [12]
active: [1] 26.4 µM | [4] 41.1 µM | [5] 25.2 µM | [6] 38.9 µM | [8] 48.8 µM | [11] 3.3 µM | [13] 10.4 µM | [14] 3.59 µM | [16] 10.4 µM

NCCO
not listed: [2] | [18] | [19]
inactive: all other assays above
